This note sets out measurements from PubChem BioAssay (NCI).

This is part of a sample that, as a whole, favours compounds with a hit. Of some 83,000 tested, about 20% had one in any assay.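 48-hour exposure, single concentration, 96-well plates; percent growth endpoint where 0 means no net growth. Active: below 10.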 A number with no mark means an inactive call. The source made the active and inactive calls.

Among the test systems are BT-549 breast; MDA-MB-435 melanoma; SW-620 colon; MCF7 breast; HCC-2998 colon; KM12 colon; HCT-116 colon.
What all share (experiment): NCI-60 one-dose screen, 48 h (100 = growth as untreated, 0 = no growth, -100 = all killed)
Holding throughout (conditions): 10 µM

For `COc1ccc(Cl)cc1-n1nnc(-c2nc3ccccc3[nH]2)c1N`, the growth in the experiment with BT-549 breast is 98.8%; with MDA-MB-435 melanoma, 88.6%; with SW-620 colon, 75.6%; in the experiment with MCF7 breast, 94.3%; with HCC-2998 colon, 93.4%.
Take `S=c1[nH]ccn1-c1c(Cl)cccc1Cl`: the growth in the experiment with BT-549 breast was 88.9%; with MDA-MB-435 melanoma, 97.3%; with SW-620 colon, 106%; in the experiment on MCF7 breast it was 97.8%; in the experiment on HCC-2998 colon, 99.5%; with KM12 colon, 104%.
On to `COc1cc2nc(Nc3cccc(NC(C)=O)c3)nc(N)c2cc1OC`, for which the growth was 118% with BT-549 breast; 123% with MDA-MB-435 melanoma; 95.9% in the experiment with SW-620 colon; 99.5% with MCF7 breast; 113% in the experiment on HCC-2998 colon.
As to `COc1ccc(-c2ccc(-c3ccc(C(=N)N)cn3)o2)cc1`, the growth in the experiment on BT-549 breast was 86.3%; in the experiment on MDA-MB-435 melanoma it was 26.4%; with SW-620 colon it was 80.4%; in the experiment on MCF7 breast, 47.3%; in the experiment on HCC-2998 colon, 29.1%.
As for `COc1cccc(-c2cc(-c3cccc(NS(C)(=O)=O)c3)nc(N)c2C#N)c1O`, the growth was 58.1% with BT-549 breast; -20.8% (active) in the experiment with MDA-MB-435 melanoma; 37.4% in the experiment with SW-620 colon; 19.1% in the experiment on MCF7 breast; -25.3% (active) in the experiment on HCC-2998 colon; 23.1% in the experiment with KM12 colon.
With `COc1ccc2c(c1)/C(=C\c1c[nH]c3ccc(OC)cc13)C(=O)N2`, the growth in the experiment with BT-549 breast was 57.7%; in the experiment with MDA-MB-435 melanoma it was -11.5% (active); in the experiment on SW-620 colon, 15.1%; in the experiment with MCF7 breast, 29.6%; with HCC-2998 colon, 49.4%; in the experiment with KM12 colon, 10.1%.
Turning to `COc1ccc(-c2nn(-c3cccc(NC(=O)c4cc(C(F)(F)F)cc(C(F)(F)F)c4)c3)cc2-c2ccncc2)cc1Cl`, the growth was 87.3% with BT-549 breast; 6.11% (active) with MDA-MB-435 melanoma; 79.2% in the experiment with SW-620 colon; 54.2% in the experiment on MCF7 breast; 71.1% in the experiment on HCC-2998 colon; 48.8% in the experiment with KM12 colon.
As to `Oc1[nH]c2ccc(Cl)cc2c1/C=c1/ccc2c(c1)N=C(c1cc(F)cc(F)c1)N=2`, the growth is 81.9% with BT-549 breast; 1.43% (active) with MDA-MB-435 melanoma; 53.8% in the experiment with SW-620 colon; 5.27% (active) with MCF7 breast; 86.2% with HCC-2998 colon; 44.4% in the experiment with KM12 colon.
Take `Cn1c(C(N)=O)cc2c1-c1nc(Nc3ccccc3)ncc1CCC2`: the growth with BT-549 breast was 33.7%; with MDA-MB-435 melanoma, 45%; with SW-620 colon it was 57.2%; in the experiment with MCF7 breast, 38.7%; in the experiment with HCC-2998 colon it was 73.1%; with KM12 colon it was 7.9% (active).
For the compound `O=C1/C(=C\c2ccc(Br)cc2)CN(C(=O)c2ccccc2F)C/C1=C\c1ccc(Br)cc1`, the growth with BT-549 breast was -0.615% (active); in the experiment on MDA-MB-435 melanoma, -44.9% (active); with SW-620 colon, -56.4% (active); with MCF7 breast, -33.5% (active); in the experiment on HCC-2998 colon, -81.3% (active).
For the compound `COc1ccc2c(c1)C(=O)c1c-2c(OCCN2CCCCC2)nc2ccc(OC)cc12`, the growth with BT-549 breast was 51.3%; in the experiment with MDA-MB-435 melanoma, 23.9%; in the experiment on SW-620 colon it was 8.07% (active); with MCF7 breast, 9.47% (active); with HCC-2998 colon, 39.8%; with KM12 colon, 29.2%.
Take `O=C1C(c2ccccc2)C2C=CC(C2)N1O` (stereo not given): the growth is 136% in the experiment with BT-549 breast; 107% in the experiment with MDA-MB-435 melanoma; 109% with SW-620 colon; 104% with MCF7 breast; 103% in the experiment with HCC-2998 colon; 108% with KM12 colon.
On to `O=C1OCC2=C1C(c1cccc(Cl)c1)c1cc3c(cc1N2CCO)OCO3` (stereo not given), for which the growth in the experiment with BT-549 breast is 59.6%; in the experiment with MDA-MB-435 melanoma it was -46.1% (active); in the experiment with SW-620 colon, 21.3%; with MCF7 breast it was 23.9%; in the experiment with HCT-116 colon, 19%; in the experiment with KM12 colon, 8.24% (active).
As for `CSc1nn(-c2ccccc2)c2ncnc(Oc3ccc(C)cc3)c12`, the growth with BT-549 breast is 98%; in the experiment with MDA-MB-435 melanoma, 102%; with SW-620 colon, 103%; with MCF7 breast it was 97.7%; in the experiment on HCC-2998 colon, 99.4%.
For the compound `COc1ccc(/C(=C2\O[C@@H]([C@H]3COC(C)(C)O3)[C@H]3OC(C)(C)O[C@@H]23)c2cc(OC)c(OC)c(OC)c2)cc1O`, the growth was 57.7% in the experiment on BT-549 breast; -44.7% (active) with MDA-MB-435 melanoma; 15.4% in the experiment with SW-620 colon; 54% in the experiment on HCT-116 colon; 102% in the experiment with HCC-2998 colon; 26.7% with KM12 colon.
Take `COc1cc(/C=C2\Oc3cc(OCC(=O)c4ccccc4)ccc3C2=O)cc(OC)c1OC`: the growth in the experiment on BT-549 breast was 128%; with MDA-MB-435 melanoma, 103%; in the experiment on SW-620 colon, 114%; with MCF7 breast, 99.1%; in the experiment with HCC-2998 colon, 120%; in the experiment with KM12 colon, 98.9%.
For the compound `Nc1cc2c(cc1Cl)-c1ccc([N+](=O)[O-])cc1/C2=N\O`, the growth was 89% in the experiment on BT-549 breast; 51.3% in the experiment on MDA-MB-435 melanoma; 38.6% in the experiment on SW-620 colon; 79.2% in the experiment on MCF7 breast; 97.3% with HCC-2998 colon; 65% in the experiment with KM12 colon.
As to `C/C(N)=C(\C#N)C(=O)c1ccccc1`, the growth was 113% in the experiment with BT-549 breast; 100% in the experiment with MDA-MB-435 melanoma; 106% in the experiment with SW-620 colon; 96.6% in the experiment with MCF7 breast; 102% in the experiment on HCC-2998 colon; 107% in the experiment with KM12 colon.
On to `COc1cc(-c2cc(/C=C3\C(=O)Nc4ccccc43)[nH]n2)cc(OC)c1OC`, for which the growth is 34.7% in the experiment with BT-549 breast; 38.7% in the experiment with MDA-MB-435 melanoma; 60.2% in the experiment with SW-620 colon; 47.3% in the experiment on HCT-116 colon; 87.4% in the experiment on HCC-2998 colon; 10.3% in the experiment on KM12 colon.
On to `N#Cc1cccc(OCc2nc(N)nc(N)c2-c2ccc(Cl)c(Cl)c2)c1`, for which the growth with BT-549 breast is 40.1%; in the experiment with MDA-MB-435 melanoma it was 21.3%; with SW-620 colon, 17.9%; in the experiment with MCF7 breast, 28.5%; in the experiment on HCC-2998 colon, 29.8%; in the experiment on KM12 colon, 25.2%.
